The record followed here is PubChem BioAssay.

Experiment [1] relates to PRMT1 (protein arginine N-methyltransferase 1). Nature of the experiment: small molecules binding arginine methyltransferase PRMT1 – biochemical, small-molecule microarray, 635 nm fluorescence, primary screen (AID 1088).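 Note: binding of Prmt1 protein to compounds spotted on small-molecule microarray slides.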 The settings on record: higher = more signal.
The nature of experiment [2]: growth effects on S. cerevisiae YJM789 – YJM789 clinical isolate, OD600, 24 h, basal, primary screen (AID 1089).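 Note: growth of clinical yeast isolate S. cerevisiae YJM 789 seeded 1000 cells per well; test concentration not given here.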 The settings on record: higher = more signal, called active from +8 up or from −8 down.
A short description of experiment [3]: S. pombe growth modifiers, basal conditions – strain 972, OD600, 24 h, no modulator, primary screen (AID 1090).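 Note: basal condition with compound alone and no growth modifier present; test concentration not given here.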 The settings on record: S. pombe 972 growth, higher = more signal, called active from +8 up or from −8 down.
Experiment [4] is described as follows: budding yeast growth modifiers under rapamycin – strain BY4716, OD600, 96 h, primary screen (AID 1091). Note: test concentration not given here. Conditions: S. cerevisiae BY4716 + rapamycin, higher = more signal, called active from +8 up or from −8 down.
Experiment [5] deals with Torsin-1A-interacting protein 2 (Homo sapiens) (UniProt Q8NFQ8). As to the kind of experiment: small molecules binding lysate-expressed LULL1 – cell lysate, human LULL1 lysate, 635/667 nm fluorescence, primary screen (AID 1092).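 Note: probe is lysate of COS7 cells overexpressing human LULL1; score merges per-feature 667 nm fluorescence with signal-to-noise.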 Conditions: small-molecule microarray, hLULL1 lysate binding, 635 nm fluorescence; higher = more signal.
Torsin-1A-interacting protein 2 (Homo sapiens), sequence (Q8NFQ8 whole entry, looked up): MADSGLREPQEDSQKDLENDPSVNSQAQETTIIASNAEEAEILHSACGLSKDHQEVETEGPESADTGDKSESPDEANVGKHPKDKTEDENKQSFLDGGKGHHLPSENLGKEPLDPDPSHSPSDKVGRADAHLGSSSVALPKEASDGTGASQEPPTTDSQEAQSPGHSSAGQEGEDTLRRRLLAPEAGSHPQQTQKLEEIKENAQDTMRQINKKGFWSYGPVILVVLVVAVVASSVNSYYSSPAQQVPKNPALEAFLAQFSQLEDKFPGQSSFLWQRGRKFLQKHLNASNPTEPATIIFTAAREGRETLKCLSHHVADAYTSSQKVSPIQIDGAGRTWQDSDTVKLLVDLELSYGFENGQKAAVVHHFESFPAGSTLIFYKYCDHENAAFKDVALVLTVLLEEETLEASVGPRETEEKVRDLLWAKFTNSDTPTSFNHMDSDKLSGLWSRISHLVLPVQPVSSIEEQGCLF
The nature of experiment [6]: optical density change of DRC41 E. coli – strain DRC41, OD650, 24 h, E. coli filamentation project, primary screen (AID 1093).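 Note: MC1000 strain lacking acrAB efflux and sulA so SOS filamentation is blocked; test concentration not given here.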 The settings on record: E. coli DRC41 growth, higher = more signal, called active from +8 up or from −8 down.
The nature of experiment [7]: probe aLefty2 binding to arrayed compounds – biochemical, biotinylated probe, 635/667 nm fluorescence, primary screen (AID 1094).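 Note: score merges spot fluorescence near 667 nm with spot signal-to-noise ratio.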 Conditions: small-molecule microarray, higher = more signal.
The subject of experiment [8] is Noggin (protein binding on small-molecule microarray). Nature of the experiment: small molecules binding Noggin protein – biochemical, 635/667 nm fluorescence, primary screen (AID 1095).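 Note: score merges 667 nm feature fluorescence with signal to noise over triplicate slides.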 The settings on record: 635 nm fluorescence, higher = more signal.
The target of experiment [9] is Neurogenic locus notch homolog protein 3 (Homo sapiens) (UniProt Q9UM47). Nature of the experiment: small molecules binding NOTCH3 protein – biochemical, 635/667 nm fluorescence, primary screen (AID 1096). Conditions: small-molecule microarray, 635 nm fluorescence, higher = more signal.
Neurogenic locus notch homolog protein 3 (Homo sapiens), sequence (Q9UM47 whole entry, looked up): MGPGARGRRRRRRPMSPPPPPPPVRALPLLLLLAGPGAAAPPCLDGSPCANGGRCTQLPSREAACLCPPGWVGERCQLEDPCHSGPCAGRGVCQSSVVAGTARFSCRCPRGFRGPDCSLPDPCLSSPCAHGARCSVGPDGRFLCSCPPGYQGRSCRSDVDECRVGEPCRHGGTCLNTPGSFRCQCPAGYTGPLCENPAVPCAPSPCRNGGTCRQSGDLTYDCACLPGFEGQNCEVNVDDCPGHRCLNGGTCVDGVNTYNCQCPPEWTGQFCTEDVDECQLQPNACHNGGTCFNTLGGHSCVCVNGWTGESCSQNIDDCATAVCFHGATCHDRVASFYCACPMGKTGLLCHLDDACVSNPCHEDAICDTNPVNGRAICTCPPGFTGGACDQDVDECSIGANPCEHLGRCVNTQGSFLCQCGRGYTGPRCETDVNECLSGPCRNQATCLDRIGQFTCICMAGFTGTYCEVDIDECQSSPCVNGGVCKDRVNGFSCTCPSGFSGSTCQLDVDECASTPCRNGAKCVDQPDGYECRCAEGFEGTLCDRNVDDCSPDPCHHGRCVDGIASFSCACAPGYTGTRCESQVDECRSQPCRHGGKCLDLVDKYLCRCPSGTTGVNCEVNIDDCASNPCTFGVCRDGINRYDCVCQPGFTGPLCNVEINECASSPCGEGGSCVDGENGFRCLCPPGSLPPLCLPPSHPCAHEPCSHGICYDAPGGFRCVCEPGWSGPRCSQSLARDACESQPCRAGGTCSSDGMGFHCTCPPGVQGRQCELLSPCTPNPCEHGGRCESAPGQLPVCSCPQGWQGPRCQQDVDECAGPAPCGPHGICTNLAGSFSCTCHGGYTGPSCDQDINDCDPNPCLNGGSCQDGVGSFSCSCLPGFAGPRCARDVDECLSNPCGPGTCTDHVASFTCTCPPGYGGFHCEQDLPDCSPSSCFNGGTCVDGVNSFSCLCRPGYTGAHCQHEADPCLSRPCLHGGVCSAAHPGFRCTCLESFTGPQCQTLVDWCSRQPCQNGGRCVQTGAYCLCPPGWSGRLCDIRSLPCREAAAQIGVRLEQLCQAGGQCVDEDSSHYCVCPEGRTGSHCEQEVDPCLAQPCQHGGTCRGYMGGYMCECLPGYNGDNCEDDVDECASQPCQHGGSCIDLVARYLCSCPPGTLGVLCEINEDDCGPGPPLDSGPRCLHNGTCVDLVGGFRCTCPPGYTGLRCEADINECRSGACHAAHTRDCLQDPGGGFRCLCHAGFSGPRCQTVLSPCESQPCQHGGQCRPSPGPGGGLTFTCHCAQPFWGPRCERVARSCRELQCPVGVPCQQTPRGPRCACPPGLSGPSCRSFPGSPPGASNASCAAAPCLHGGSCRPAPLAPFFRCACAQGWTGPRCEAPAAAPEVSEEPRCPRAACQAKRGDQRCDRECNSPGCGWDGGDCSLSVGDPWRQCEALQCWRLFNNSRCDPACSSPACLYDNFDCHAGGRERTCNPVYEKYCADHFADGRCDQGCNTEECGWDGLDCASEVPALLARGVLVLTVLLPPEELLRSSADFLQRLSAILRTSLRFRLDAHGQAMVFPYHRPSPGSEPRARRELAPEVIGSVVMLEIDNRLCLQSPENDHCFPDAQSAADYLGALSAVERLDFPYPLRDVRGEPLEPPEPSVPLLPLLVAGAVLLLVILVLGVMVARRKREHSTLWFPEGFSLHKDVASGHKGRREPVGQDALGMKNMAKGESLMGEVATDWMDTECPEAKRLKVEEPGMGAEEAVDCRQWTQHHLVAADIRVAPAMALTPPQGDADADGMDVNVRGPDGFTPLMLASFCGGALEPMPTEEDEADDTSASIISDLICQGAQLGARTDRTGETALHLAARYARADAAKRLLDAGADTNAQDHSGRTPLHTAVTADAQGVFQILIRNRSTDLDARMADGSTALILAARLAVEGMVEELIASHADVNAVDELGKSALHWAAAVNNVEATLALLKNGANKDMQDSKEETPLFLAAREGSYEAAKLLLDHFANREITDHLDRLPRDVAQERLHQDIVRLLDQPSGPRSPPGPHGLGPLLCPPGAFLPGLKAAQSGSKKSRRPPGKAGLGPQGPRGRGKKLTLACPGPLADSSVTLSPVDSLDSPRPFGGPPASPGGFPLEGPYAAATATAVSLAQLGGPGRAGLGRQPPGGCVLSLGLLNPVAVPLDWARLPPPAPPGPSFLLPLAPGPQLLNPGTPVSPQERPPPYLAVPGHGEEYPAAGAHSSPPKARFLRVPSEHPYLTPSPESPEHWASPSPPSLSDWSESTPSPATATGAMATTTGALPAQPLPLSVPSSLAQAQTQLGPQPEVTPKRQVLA
Experiment [10] in a line: probe aEGFR binding to arrayed compounds – biochemical, biotinylated probe, 635/667 nm fluorescence, primary screen (AID 1097).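 Note: probe is a biotinylated anti-EGFR antibody binding compounds printed on slides; score combines fluorescence near 667 nm and signal to noise of each spot.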 Conditions: small-molecule microarray, higher = more signal.
For experiment [11], the system named is Plasmodium falciparum Sir2 (PF13_0152, Sir2A). Nature of the experiment: Plasmodium falciparum Sir2A binding compounds – biochemical, small-molecule microarray, 635 nm fluorescence, primary screen (AID 1098).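 Note: score merges spot fluorescence intensity with its signal-to-noise ratio.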 Conditions: fluorescence 635 nm, higher = more signal.
Experiment [12] in a line: probe aDKK1 binding to arrayed compounds – biochemical, biotinylated probe, 635/667 nm fluorescence, primary screen (AID 1099).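 Note: score merges 667nm spot fluorescence with signal to noise across triplicate slides; reference of the scale not given here.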 The settings on record: small-molecule microarray, higher = more signal.
The nature of experiment [13]: probe aCHRDL2 binding to arrayed compounds – biochemical, biotinylated probe, 635/667 nm fluorescence, primary screen (AID 1100). Conditions: small-molecule microarray, higher = more signal.
The nature of experiment [14]: change in splice reporter luminescence, either direction, cell-based, HEK293, spliceosome inhibition project, primary screen (AID 1101).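 Note: HEK293 cells carrying a splicing-competent luciferase reporter gene; test concentration not given here.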 The settings on record: HEK293 splicing luciferase reporter, 24 h, higher = more signal, called active from +8 up or from −8 down.
The target in experiment [15] is Fibroblast growth factor 10 (Homo sapiens) (UniProt O15520). Nature of the experiment: compounds binding fibroblast growth factor 10 – biochemical, small-molecule microarray, 635 nm fluorescence, primary screen (AID 1102). Conditions: FGF10 binding, fluorescence 635 nm, higher = more signal.
Fibroblast growth factor 10 (Homo sapiens), sequence (O15520 whole entry, looked up): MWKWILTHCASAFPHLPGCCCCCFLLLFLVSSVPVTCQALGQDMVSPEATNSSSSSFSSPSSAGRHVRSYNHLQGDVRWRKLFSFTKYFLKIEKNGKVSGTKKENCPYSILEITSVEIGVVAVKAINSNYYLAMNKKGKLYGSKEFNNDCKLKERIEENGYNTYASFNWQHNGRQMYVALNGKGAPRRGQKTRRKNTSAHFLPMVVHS
Experiment [16] concerns glycogen synthase kinase-3 (GSK3A per assay name; protocol says GSK3B). Nature of the experiment: compounds binding glycogen synthase kinase-3 – biochemical, small-molecule microarray, 635 nm fluorescence, GSK3A, primary screen (AID 1103). Note: the record names both GSK3A and GSK3B. Conditions: fluorescence 635 nm, higher = more signal.
Experiment [17] addresses Epidermal growth factor receptor (Homo sapiens) (UniProt P00533). Nature of the experiment: compounds binding epidermal growth factor receptor – biochemical, small-molecule microarray, 635 nm fluorescence, primary screen (AID 1104).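 Note: score merges 667 nm emission intensity with spot signal to noise over triplicate slides.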 The settings on record: EGFR binding, higher = more signal.
Experiment [18] addresses Follistatin-related protein 3 (Homo sapiens) (UniProt O95633). Nature of the experiment: compounds binding follistatin-related protein 3 – biochemical, small-molecule microarray, 635 nm fluorescence, primary screen (AID 1105).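 Note: score merges emission near 667 nm and signal to noise per printed spot across three slides.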 The settings on record: FSTL3 binding, higher = more signal.
Experiment [19] has as its target Dickkopf-related protein 1 (Homo sapiens) (UniProt O94907). Nature of the experiment: small molecules binding DKK1 protein – biochemical, small-molecule microarray, 635 nm fluorescence scan, primary screen (AID 1106).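 Note: score merges emission near 667 nm with signal to noise over three replicate slides.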 Conditions: higher = more signal.
The test system of experiment [20] is Inhibin beta A chain (activin A). Nature of the experiment: small molecules binding activin A – biochemical, small-molecule microarray, 635 nm fluorescence scan, primary screen (AID 1107).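 Note: mouse activin A protein probed at 4.33 µg/mL on printed slides; score merges bound-protein fluorescence near 667 nm with spot signal-to-noise.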 The settings on record: INHBA, higher = more signal.

Molecules are shown by their SMILES. The source made the active and inactive calls.

Follistatin-related protein 3 (Homo sapiens), sequence (O95633 whole entry, looked up): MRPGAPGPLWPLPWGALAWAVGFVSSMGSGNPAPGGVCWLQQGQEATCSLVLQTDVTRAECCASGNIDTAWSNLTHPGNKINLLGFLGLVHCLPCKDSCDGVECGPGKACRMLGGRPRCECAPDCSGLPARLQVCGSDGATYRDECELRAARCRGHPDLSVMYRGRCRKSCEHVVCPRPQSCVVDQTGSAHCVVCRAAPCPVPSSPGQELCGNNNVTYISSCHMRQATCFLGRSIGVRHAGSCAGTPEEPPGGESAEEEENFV
Dickkopf-related protein 1 (Homo sapiens), sequence (O94907 whole entry, looked up): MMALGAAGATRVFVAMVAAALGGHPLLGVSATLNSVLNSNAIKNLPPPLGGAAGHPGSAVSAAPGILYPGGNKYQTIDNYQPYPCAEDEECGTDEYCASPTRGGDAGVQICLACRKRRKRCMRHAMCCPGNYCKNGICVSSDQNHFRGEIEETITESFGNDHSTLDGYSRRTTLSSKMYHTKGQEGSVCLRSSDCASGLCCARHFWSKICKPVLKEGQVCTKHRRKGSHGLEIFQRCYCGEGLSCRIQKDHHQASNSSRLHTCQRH
Epidermal growth factor receptor (Homo sapiens), sequence (P00533 whole entry, looked up): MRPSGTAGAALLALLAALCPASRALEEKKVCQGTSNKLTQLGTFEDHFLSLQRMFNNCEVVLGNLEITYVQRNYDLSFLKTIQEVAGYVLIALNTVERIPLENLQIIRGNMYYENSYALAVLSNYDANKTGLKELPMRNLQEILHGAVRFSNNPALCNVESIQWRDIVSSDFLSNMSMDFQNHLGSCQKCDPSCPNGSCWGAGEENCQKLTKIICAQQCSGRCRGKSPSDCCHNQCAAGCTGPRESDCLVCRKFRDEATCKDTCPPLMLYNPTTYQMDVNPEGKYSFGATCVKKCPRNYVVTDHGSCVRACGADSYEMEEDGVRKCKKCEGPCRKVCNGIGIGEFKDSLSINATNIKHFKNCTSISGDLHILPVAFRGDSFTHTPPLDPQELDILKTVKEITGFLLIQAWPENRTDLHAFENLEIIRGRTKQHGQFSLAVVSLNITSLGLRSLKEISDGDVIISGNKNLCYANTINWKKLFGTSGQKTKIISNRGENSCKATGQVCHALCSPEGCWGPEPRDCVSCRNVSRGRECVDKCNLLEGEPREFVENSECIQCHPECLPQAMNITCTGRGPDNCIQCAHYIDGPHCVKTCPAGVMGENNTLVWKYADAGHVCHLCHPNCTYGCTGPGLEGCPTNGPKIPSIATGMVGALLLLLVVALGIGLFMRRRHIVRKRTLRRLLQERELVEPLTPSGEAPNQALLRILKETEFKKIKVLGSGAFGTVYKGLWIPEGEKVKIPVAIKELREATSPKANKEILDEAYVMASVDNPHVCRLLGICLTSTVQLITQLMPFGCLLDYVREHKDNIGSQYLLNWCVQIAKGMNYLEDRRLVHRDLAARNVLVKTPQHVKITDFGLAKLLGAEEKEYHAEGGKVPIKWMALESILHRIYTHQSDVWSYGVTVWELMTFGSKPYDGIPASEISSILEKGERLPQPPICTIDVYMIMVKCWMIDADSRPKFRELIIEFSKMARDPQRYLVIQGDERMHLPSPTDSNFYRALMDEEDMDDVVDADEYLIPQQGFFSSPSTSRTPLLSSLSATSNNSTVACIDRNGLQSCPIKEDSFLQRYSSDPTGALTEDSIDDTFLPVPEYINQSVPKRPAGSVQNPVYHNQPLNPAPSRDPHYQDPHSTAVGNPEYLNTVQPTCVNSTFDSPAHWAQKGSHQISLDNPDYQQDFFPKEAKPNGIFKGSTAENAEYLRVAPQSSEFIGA

Take `CO[C@@H]1C=CCC(=O)N[C@@H](C)C(=O)OC[C@@H](NS(=O)(=O)c2ccc(C)cc2)[C@H](C)C=CCC(=O)OC[C@H]1C`: the composite z-score is 0.375 in experiment [1]; -1.35 in [5]; -0.15 in experiment [7]; 0.98 in experiment [8]; -0.381 in experiment [9]; -0.123 in experiment [10]. Further, the composite z-score in [11] was -0.401; in experiment [12] it was -0.298; in experiment [13], -0.748; in experiment [15], 0.238; in experiment [16] it was -0.0731; in experiment [17], 0.329. For the same molecule, the composite z-score in experiment [18] stood at 0.828; in experiment [19], 0.359; in [20] it was 0.976. In addition, the z-score in [2] is -0.413 (inactive); in experiment [3], -0.266 (inactive); in experiment [4], -0.411 (inactive); in experiment [6], 0.0927 (inactive); in [14], -0.275 (inactive).

Regarding `CON=C1c2cc(OC)ccc2O[C@H](c2cccc(OC)c2)[C@H]1O`, the composite z-score in [1] was -0.0242; in [5], 0.365; in experiment [7], -0.0515; in [8], 0.588; in [9] it was 0.684; in [10] it was 0.0242. Also, the composite z-score was 0.386 in experiment [11]; -0.0086 in [12]; -0.365 in experiment [13]; 0.934 in experiment [15]; 0.498 in experiment [16]; 0.52 in [17]. In addition, the results for the composite z-score in [18], in [19] and in experiment [20] were 0.81, 0.636 and 0.593, respectively. For the same molecule, the z-score in [2] was -0.976 (inactive); in [3], -3 (inactive); in experiment [4] it was -1.75 (inactive); in experiment [6] it was 0.792 (inactive); in experiment [14] it was -0.268 (inactive).

Consider `C#CCCCON=C1C[C@@H](O)[C@@H](O)[C@@H]2[C@@H]3C(=O)N(CC)C(=O)[C@@H]3CC[C@H]12`, for which the composite z-score is 1.37 in experiment [1]; 2.11 in [5]; -0.25 in experiment [7]; 0.726 in [8]; 0.348 in [9]; -0.174 in [10]. The composite z-score in experiment [11] was 0.581; in experiment [12], -0.189; in experiment [13] it was -0.267; in experiment [15] it was 0.301; in experiment [16], -0.396; in [17], 0.285. Further, the composite z-score was -0.331 in experiment [18], 0.209 in [19] and -0.124 in experiment [20]. Moreover, the z-score is -0.276 (inactive) in [2]; -0.26 (inactive) in [3]; -0.247 (inactive) in [4]; 0.216 (inactive) in experiment [6]; 0.385 (inactive) in [14].

For the molecule `CC(C)=NOC(C)CN1CCCc2nc(C)c(C)cc21` (stereo not given), the composite z-score stood at 1.58 in experiment [1]; 1.31 in experiment [5]; 0.406 in experiment [7]; 0.674 in [8]; 1.07 in [9]; 0.0287 in experiment [10]. The composite z-score in experiment [11] was 1.19; in experiment [12], -0.446; in experiment [13], -0.696; in experiment [15], 0.809; in experiment [16], 1.1; in [17], 0.697. The composite z-score in experiment [18] came out at 1.16; in [19] it was 0.63; in experiment [20], 0.206. Moreover, the z-score is 0.777 (inactive) in [2]; 0.516 (inactive) in experiment [3]; 0.347 (inactive) in [4]; -0.196 (inactive) in experiment [6]; 0.484 (inactive) in experiment [14].

With `Cc1ccc2[nH]c3nc(CCCn4ccnc4-c4ccccc4)nnc3c2c1`, the composite z-score is 0.842 in experiment [1]; 1.38 in [5]; 0.504 in experiment [7]; 0.385 in experiment [8]; 1.12 in experiment [9]; -0.009 in experiment [10]. Moreover, the composite z-score is 0.663 in experiment [11]; -0.28 in experiment [12]; -0.0165 in experiment [13]; 0.632 in [15]; 1.22 in experiment [16]; 0.32 in experiment [17]. The composite z-score in experiment [18] is 1.31; in experiment [19], 0.869; in experiment [20], -0.739. Besides, the z-score in experiment [2] was 0.324 (inactive); in [3], 0.0855 (inactive); in experiment [4], -0.425 (inactive); in experiment [6], 1.13 (inactive); in experiment [14], -0.128 (inactive).
